Data on 7 compounds can be found in PubChem BioAssay (EPA / NIEHS).

As a reminder, the AC50 is the concentration giving half of the maximal activity seen.

For assay [1], the target named is CCAAT/enhancer-binding protein beta (Homo sapiens) (UniProt P17676). In words: ATG_C_EBP_CIS: Attagene CIS-FACTORIAL HepG2 Assay for human CCAAT/Enhancer Binding Protein (C/EBP) beta (AID 2282927). Conditions: HepG2 Attagene cis-factorial transcription factor reporter; actives raise or lower the signal. The essentials: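 Following a 24 h incubation with test chemical, transfected HepG2 cells yielded RNA whose reporter transcripts were quantified by RT-PCR and fluorescent capillary electrophoresis, with DMSO serving as baseline for bidirectional fitting.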
CCAAT/enhancer-binding protein beta (Homo sapiens), sequence (P17676 whole entry, looked up): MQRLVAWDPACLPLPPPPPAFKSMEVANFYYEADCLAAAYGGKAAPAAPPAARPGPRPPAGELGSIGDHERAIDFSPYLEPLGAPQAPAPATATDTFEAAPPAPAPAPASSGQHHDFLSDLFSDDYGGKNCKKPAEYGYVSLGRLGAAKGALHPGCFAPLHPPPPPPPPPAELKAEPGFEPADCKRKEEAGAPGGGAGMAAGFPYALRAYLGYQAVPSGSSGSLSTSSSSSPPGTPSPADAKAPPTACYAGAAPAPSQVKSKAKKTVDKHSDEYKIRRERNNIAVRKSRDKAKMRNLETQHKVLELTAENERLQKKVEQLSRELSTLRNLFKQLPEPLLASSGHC

Assay [2] in a line: ATG_DR4_LXR_CIS: Attagene CIS-FACTORIAL HepG2 Assay for human Liver X Receptor (LXR), DR4 submotif (AID 2282929). The following applies: HepG2 Attagene DR4 cis-reporter, mRNA transcription; actives raise or lower the signal. Summed up: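 After transient transfection with multiplexed cis-promoter reporter units, HepG2 cells received test chemicals for 24 h. Reporter mRNA induction, detected by fluorescence after RT-PCR and capillary electrophoresis, was scored relative to DMSO.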

A short description of assay [3]: ATG_AP_2_CIS: Attagene CIS-FACTORIAL HepG2 Assay for human Activator Protein 2 (AP-2) (AID 2282932). Conditions: HepG2 AP-2 cis-reporter, Attagene transcription factor profiling; actives raise or lower the signal. The essentials: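 Bidirectional curve fitting against DMSO was applied to reporter mRNA signals from HepG2 cells 24 h after dosing. Cis-promoter reporter units, transiently transfected, were read by RT-PCR plus capillary electrophoresis.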

The target in assay [4] is Transcription factor E2F1 (Homo sapiens) (UniProt Q01094). Nature of the assay: ATG_E2F_CIS: Attagene CIS-FACTORIAL HepG2 Assay for human E2F Transcription Factor 1 (AID 2282935). Conditions: HepG2 Attagene cis-reporter, E2F reporter RNA transcripts; actives raise or lower the signal. The essentials:
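Multiplexed cis-reporter assay: HepG2, transient transfection, 24 h dosing, mRNA quantitation by labeled RT-PCR and CE.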

Assay [5] is described as follows: ATG_E_Box_CIS: Attagene CIS-FACTORIAL HepG2 Assay for human Enhancer Box (E-box) (AID 2282936). Conditions: HepG2 E-box cis-reporter transcription, actives raise or lower the signal. The essentials:
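Multiplexed CIS reporter system in transiently transfected HepG2 cells measures native transcription factor activity. Reporter RNA after 24 h exposure is profiled by RT-PCR-capillary electrophoresis.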

Assay [6] can be described thus: ATG_M_19_CIS: Attagene CIS-FACTORIAL HepG2 Assay for M19 Transcription Factor (Internal Marker) (AID 2282939). Conditions: HepG2 Attagene CIS-FACTORIAL M19 internal marker reporter; actives raise or lower the signal. Summed up: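 Signals come from fluorescence of labelled reporter-specific PCR fragments resolved by capillary electrophoresis, following 24 h treatment of HepG2 cells transfected with cis-promoter reporter units; activity was fitted in both directions relative to DMSO.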

A short description of assay [7]: ATG_GLI_CIS: Attagene CIS-FACTORIAL HepG2 Assay for human Zinc Finger Protein GLI1 (AID 2282945). The following applies: HepG2, Attagene cis-factorial reporter mRNA, GLI element; actives raise or lower the signal. Summed up: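 HepG2 cells transiently transfected with cis-promoter multiplexed reporter units report endogenous transcription factor activity. After 24 h chemical exposure, reporter mRNA was quantified by RT-PCR, 6-FAM labelling, HpaI digestion and capillary electrophoresis, with bidirectional fitting against DMSO.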

Assay [8] is described as follows: ATG_ISRE_CIS: Attagene CIS-FACTORIAL HepG2 Assay for human Interferon Regulatory Factor 1 (IRF1) binding to an Interferon-Stimulated Response Element (ISRE) (AID 2282948). Conditions: HepG2 ISRE cis-reporter (Attagene), mRNA transcription readout; actives raise or lower the signal. The essentials: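 Transfected HepG2 (multiple reporter transcription units, cis elements) dosed 24 h. RNA → oligo(dT) RT → PCR → 6-FAM primer extension → HpaI → CE. DMSO = negative control/baseline.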

Assay [9] in a line: ATG_M_32_CIS: Attagene CIS-FACTORIAL HepG2 Assay for M32 Transcription Factor (Internal Marker) (AID 2282949).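 Note: background control marker of the multiplexed CIS panel rather than a real target.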 Conditions: HepG2 Attagene cis-factorial M32 reporter, mRNA; actives raise or lower the signal. Summed up:
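Fluorescent capillary electrophoresis peaks of HpaI-digested, FAM-labelled RT-PCR reporter products give the signal. Source: transiently transfected human liver HepG2 cells, 24 h after chemical dosing; bidirectional fitting against DMSO.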

Assay [10] can be described thus: ATG_PXRE_CIS: Attagene CIS-FACTORIAL HepG2 Assay for human Pregnane X Receptor Element (PXRE) (AID 2282957). The following applies: HepG2 Attagene CIS-FACTORIAL PXRE reporter, mRNA; actives raise or lower the signal. The essentials:
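Cis-element reporter mRNA in human hepatoma HepG2 cells is measured 24 h post-dosing by RT-PCR, primer-extension labeling and capillary electrophoresis; gain or loss of signal is fitted relative to DMSO.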

The nature of assay [11]: ATG_Sox_CIS: Attagene CIS-FACTORIAL HepG2 Assay for human SRY-box transcription factor (SOX) (AID 2282960). The following applies: HepG2 Attagene cis-factorial SOX reporter, mRNA; actives raise or lower the signal. The essentials: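 Using transiently transfected HepG2 cells, reporter transcription driven by cis elements was assessed 24 h after dosing. Signal was fluorescence of capillary-separated RT-PCR products, with DMSO defining baseline activity.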

In assay [12] the target is Transcription factor Sp1 (Homo sapiens) (UniProt P08047). Nature of the assay: ATG_Sp1_CIS: Attagene CIS-FACTORIAL HepG2 Assay for human Specificity Protein 1 (Sp1) (AID 2282961). The following applies: HepG2 Sp1 cis-reporter transcription, actives raise or lower the signal. The essentials:
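After transient transfection of HepG2 cells with cis-promoter reporter units and 24 h chemical treatment, reporter transcripts were quantified by RT-PCR and capillary electrophoresis fluorescence. Gain- and loss-of-signal fitted against DMSO.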

Assay [13] deals with Signal transducer and activator of transcription 3 (Homo sapiens) (UniProt P40763). Nature of the assay: ATG_STAT3_CIS: Attagene CIS-FACTORIAL HepG2 Assay for human Signal Transducer and Activator of Transcription 3 (STAT3) (AID 2282963). Conditions: HepG2, Attagene cis-factorial STAT3 reporter transcription; actives raise or lower the signal. Summed up: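 Transcript-level reporter assay. HepG2 transient MRTU transfection, 24 h exposure, fluorescence detection after RT-PCR and CE; DMSO baseline.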
Signal transducer and activator of transcription 3 (Homo sapiens), sequence (P40763 whole entry, looked up): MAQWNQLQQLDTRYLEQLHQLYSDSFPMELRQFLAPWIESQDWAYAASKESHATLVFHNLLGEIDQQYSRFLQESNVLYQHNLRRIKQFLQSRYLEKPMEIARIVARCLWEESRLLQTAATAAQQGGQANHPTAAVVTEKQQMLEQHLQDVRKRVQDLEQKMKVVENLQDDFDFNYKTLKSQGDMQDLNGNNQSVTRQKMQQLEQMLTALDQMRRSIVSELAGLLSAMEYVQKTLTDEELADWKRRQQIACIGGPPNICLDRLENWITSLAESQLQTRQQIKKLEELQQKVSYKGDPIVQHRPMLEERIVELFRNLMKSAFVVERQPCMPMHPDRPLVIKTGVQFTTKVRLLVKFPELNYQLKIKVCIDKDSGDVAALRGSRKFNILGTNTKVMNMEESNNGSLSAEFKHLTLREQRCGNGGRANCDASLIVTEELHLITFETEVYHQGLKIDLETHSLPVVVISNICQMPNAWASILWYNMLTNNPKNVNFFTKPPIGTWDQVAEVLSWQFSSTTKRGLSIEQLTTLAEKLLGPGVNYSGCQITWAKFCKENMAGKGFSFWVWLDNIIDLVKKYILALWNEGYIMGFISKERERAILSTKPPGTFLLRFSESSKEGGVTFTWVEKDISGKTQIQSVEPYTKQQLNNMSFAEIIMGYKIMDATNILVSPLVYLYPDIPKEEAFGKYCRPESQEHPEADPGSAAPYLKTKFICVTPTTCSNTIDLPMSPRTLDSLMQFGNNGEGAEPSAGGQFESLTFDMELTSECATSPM

Assay [14] in a line: ATG_TA_CIS: Attagene CIS-FACTORIAL HepG2 Assay for human TA Basal Promoter (AID 2282964). The following applies: HepG2 Attagene CIS-factorial TA basal promoter reporter; actives raise or lower the signal. Summed up: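 Fluorescence from labelled RT-PCR reporter fragments, separated by capillary electrophoresis, gives the signal. Cells: HepG2 transiently carrying multiple reporter units, 24 h chemical dosing. Gain or loss relative to DMSO.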

The nature of assay [15]: ATG_TCF_b_cat_CIS: Attagene CIS-FACTORIAL HepG2 Assay for human T-Cell-Factor with beta-catenin (TCF/b-cat) (AID 2282965). The following applies: HepG2 TCF/beta-catenin cis-reporter transcription, actives raise or lower the signal. Summed up: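 Using capillary electrophoresis as the read-out, labelled reporter cDNA fragments from transiently transfected HepG2 were sized and quantified. Exposure lasted 24 hours; activity in either direction was referenced to DMSO.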

Assay [16] in a line: ATG_TAL_CIS: Attagene CIS-FACTORIAL HepG2 Assay for human TAL Basal Promoter (AID 2282966).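 Note: background control endpoint measuring basal TAL promoter reporter mRNA not a specific factor.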 Conditions: HepG2 Attagene cis-factorial TAL promoter reporter; actives raise or lower the signal. Summed up:
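In this cell-based multiplex, HepG2 liver cells bearing cis-promoter reporter constructs are dosed for 24 hours. Total RNA is reverse-transcribed and amplified, labelled fragments are sized by capillary electrophoresis, and signal changes are fitted bidirectionally versus DMSO.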

Assay [17] deals with X-box-binding protein 1 (Homo sapiens) (UniProt P17861). In words: ATG_Xbp1_CIS: Attagene CIS-FACTORIAL HepG2 Assay for human X-box Binding Protein 1 (XBP1) (AID 2282972). The following applies: HepG2 XBP1 cis-element reporter, Attagene multiplex; actives raise or lower the signal. Summed up:
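HepG2, transient MRTU transfection (cis-promoter driven), 24 h compound exposure. Total RNA → oligo(dT) RT → PCR → 6-FAM labeling → HpaI cut → CE. Bidirectional fit vs DMSO.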

The target in assay [18] is Transcriptional activator Myb (Homo sapiens) (UniProt P10242). In words: ATG_Myb_CIS: Attagene CIS-FACTORIAL HepG2 Assay for human Myeloblastosis (Myb) Proto-Oncogene Transcription Factor (AID 2282986). The following applies: HepG2 Attagene CIS-FACTORIAL Myb reporter transcription; actives raise or lower the signal. Summed up:
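Multiplexed cis-reporter system in HepG2: transient transfection, 24 h treatment, mRNA readout by RT-PCR and capillary electrophoresis. Both increases and decreases are scored versus DMSO negative control.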

Assay [19] has as its target Myc proto-oncogene protein (Homo sapiens) (UniProt P01106). In words: ATG_Myc_CIS: Attagene CIS-FACTORIAL HepG2 Assay for human Myelocytomatosis (Myc) Proto-Oncogene Transcription Factor (AID 2282990). The following applies: HepG2, Attagene cis-reporter transcription factor activity; actives raise or lower the signal. The essentials: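 Multiplexed cis-reporter transcription in HepG2 cells after 24 h chemical treatment. Reporter mRNA measured by RT-PCR and capillary electrophoresis fluorescence; activity fitted bidirectionally against DMSO control.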

A short description of assay [20]: ATG_Oct_MLP_CIS: Attagene CIS-FACTORIAL HepG2 Assay for human Octamer-Binding Transcription Factor (Oct) (AID 2282993). Conditions: HepG2 Attagene cis-factorial Oct reporter, mRNA; actives raise or lower the signal. The essentials: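 HepG2, transient MRTU transfection, cis promoter elements; 24 h dosing; RT-PCR/CE fluorescence read-out of reporter mRNA; fit both directions vs DMSO.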

Active and inactive are the calls of the source. Rule for the calls: active = hit-call score of the fitted dose curve at least 0.9, where 1 is the maximum; inactive = score below 0.9.

X-box-binding protein 1 (Homo sapiens), sequence (P17861 whole entry, looked up): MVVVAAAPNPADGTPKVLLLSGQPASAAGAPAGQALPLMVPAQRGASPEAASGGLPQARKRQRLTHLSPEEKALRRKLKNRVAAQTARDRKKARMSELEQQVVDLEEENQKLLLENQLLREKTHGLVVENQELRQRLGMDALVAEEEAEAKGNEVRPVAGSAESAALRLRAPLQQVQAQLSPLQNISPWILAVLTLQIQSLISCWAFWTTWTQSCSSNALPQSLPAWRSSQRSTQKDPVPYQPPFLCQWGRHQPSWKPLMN
Transcription factor Sp1 (Homo sapiens), sequence (P08047 whole entry, looked up): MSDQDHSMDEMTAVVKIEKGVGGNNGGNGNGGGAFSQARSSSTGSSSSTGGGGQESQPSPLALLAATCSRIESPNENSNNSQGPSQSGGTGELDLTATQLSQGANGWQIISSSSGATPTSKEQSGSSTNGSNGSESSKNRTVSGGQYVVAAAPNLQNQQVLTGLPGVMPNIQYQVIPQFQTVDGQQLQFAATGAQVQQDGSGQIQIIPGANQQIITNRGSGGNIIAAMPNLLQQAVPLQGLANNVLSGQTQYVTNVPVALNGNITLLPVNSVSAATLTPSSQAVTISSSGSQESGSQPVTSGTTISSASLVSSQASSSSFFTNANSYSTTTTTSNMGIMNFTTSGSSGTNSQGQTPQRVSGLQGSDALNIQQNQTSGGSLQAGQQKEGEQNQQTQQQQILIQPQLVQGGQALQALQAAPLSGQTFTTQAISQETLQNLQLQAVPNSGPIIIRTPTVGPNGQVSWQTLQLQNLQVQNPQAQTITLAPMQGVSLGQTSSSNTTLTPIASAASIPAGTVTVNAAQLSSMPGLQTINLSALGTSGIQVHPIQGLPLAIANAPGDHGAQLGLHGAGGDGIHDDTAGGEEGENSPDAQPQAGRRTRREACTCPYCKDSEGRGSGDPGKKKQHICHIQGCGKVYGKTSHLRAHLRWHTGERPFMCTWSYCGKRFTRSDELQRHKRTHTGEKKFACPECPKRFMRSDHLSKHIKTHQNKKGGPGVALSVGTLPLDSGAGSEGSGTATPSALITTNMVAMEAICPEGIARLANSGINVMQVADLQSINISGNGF
Transcriptional activator Myb (Homo sapiens), sequence (P10242 whole entry, looked up): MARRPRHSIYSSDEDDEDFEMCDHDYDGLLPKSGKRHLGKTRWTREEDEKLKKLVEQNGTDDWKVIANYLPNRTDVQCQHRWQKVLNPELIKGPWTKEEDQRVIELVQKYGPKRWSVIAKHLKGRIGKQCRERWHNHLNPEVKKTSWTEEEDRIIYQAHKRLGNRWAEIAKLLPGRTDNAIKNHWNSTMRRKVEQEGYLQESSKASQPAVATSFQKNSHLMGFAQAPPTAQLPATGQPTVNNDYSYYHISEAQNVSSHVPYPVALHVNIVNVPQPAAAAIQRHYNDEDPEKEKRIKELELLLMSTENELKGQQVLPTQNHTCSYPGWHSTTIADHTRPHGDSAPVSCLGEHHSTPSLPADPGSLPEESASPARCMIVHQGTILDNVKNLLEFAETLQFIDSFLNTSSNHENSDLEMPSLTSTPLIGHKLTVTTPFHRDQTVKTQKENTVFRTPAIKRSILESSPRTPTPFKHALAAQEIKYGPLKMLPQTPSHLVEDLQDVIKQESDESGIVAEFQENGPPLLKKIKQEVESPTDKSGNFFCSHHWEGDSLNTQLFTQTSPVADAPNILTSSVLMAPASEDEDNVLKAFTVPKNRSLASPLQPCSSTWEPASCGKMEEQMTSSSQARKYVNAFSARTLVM
Myc proto-oncogene protein (Homo sapiens), sequence (P01106 whole entry, looked up): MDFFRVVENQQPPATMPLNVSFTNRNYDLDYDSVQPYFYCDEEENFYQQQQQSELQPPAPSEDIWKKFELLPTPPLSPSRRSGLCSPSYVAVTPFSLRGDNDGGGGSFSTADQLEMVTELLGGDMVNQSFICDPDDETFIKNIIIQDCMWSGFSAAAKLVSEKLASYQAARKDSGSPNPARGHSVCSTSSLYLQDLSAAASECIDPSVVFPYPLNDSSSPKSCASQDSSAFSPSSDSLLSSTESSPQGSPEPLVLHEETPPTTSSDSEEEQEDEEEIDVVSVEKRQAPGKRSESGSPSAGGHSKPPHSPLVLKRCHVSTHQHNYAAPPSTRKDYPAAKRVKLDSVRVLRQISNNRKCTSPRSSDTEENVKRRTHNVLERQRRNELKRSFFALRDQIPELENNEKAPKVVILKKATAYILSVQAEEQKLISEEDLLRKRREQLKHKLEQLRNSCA
Transcription factor E2F1 (Homo sapiens), sequence (Q01094 whole entry, looked up): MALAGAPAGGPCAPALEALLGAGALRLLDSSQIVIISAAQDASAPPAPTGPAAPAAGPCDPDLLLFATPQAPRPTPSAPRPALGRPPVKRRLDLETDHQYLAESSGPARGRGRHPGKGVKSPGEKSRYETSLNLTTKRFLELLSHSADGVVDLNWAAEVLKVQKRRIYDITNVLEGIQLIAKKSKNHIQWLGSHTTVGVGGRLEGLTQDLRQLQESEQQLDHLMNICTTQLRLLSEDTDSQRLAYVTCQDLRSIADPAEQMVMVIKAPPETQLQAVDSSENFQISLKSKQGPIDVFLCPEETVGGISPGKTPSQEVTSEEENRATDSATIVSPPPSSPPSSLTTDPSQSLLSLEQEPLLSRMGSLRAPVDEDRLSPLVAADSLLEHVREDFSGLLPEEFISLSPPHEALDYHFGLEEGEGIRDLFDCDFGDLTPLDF

Regarding `COc1ncc(F)c2nc(S(=O)(=O)Nc3c(F)cccc3F)nn12`, the outcome in [1], in assay [2], in [3], in assay [4], in assay [5] and in assay [6] was inactive. For the same compound, the outcome in assay [7], in [8], in [9], in assay [11], in [12] and in [13] was inactive. The result in [14], in [15], in [16], in [17], in assay [18] and in assay [19] was inactive. The compound was called inactive in assay [20]. In addition, in assay [10], the AC50 was 15.3 µM (active).

In the case of `N#CC(c1ccccc1)c1ccccc1`, the result in assay [1], in assay [2], in assay [3], in [4], in assay [5] and in [6] was inactive. Further, the call in assay [7], in assay [8], in assay [9], in [11], in assay [12] and in assay [13] was inactive. Moreover, the result in assay [14], in assay [15], in [16], in assay [17], in assay [18] and in assay [19] was inactive. In addition, the compound was called inactive in [20]. For the same compound, the AC50 in assay [10] was 11.1 µM (active).

In the case of `CC(O)CN(CC(C)O)CC(C)O` (stereo not given), the result in assay [1], in assay [2], in [3], in [4], in [5] and in assay [6] was inactive. Further, the compound was called inactive in [7], in assay [8], in assay [9], in assay [10], in [11] and in [12]. Moreover, the compound was classed as inactive in [13], in [14], in assay [15], in assay [16], in assay [17] and in assay [18]. Besides, the compound was classed as inactive in assay [19] and in assay [20].

In the case of `O=C1C=CC(=O)C=C1`, the outcome in assay [1], in assay [2], in assay [3], in assay [4], in assay [5] and in assay [6] was inactive. Also, the outcome in assay [7], in [8], in [9], in [11], in [12] and in assay [13] was inactive. The compound was called inactive in assay [14], in [15], in assay [16], in [17], in [18] and in assay [19]. Further, the outcome in assay [20] was inactive. In assay [10], the AC50 was 26.4 µM (active).

For the compound `CC(Cc1ccc(C(C)(C)C)cc1)CN1C[C@@H](C)O[C@@H](C)C1` (stereo not given in full), the result in [1], in [2], in assay [3], in assay [4], in [5] and in assay [6] was inactive. Moreover, the compound was classed as inactive in [7], in assay [8], in assay [9], in [12], in [13] and in [14]. Moreover, the call in [15], in assay [16], in [17], in assay [18], in [19] and in [20] was inactive. For the same compound, the AC50 in assay [10] was 4.18 µM (active); in assay [11], 24.7 µM (active).

Regarding `CC1OC(C)OC(C)O1` (stereo not given), the outcome in assay [1], in [2], in [3], in [4], in [5] and in assay [6] was inactive. Also, the call in [7], in assay [8], in assay [9], in [10], in [11] and in assay [12] was inactive. The outcome in assay [13], in assay [14], in assay [15], in assay [16], in [17] and in [18] was inactive. Besides, the outcome in [19] and in assay [20] was inactive.

With `C=CCN(CC=C)C(=O)C(Cl)Cl`, the outcome in assay [1], in [2], in assay [3], in assay [4], in assay [5] and in [6] was inactive. Also, the compound was classed as inactive in assay [7], in assay [8], in [9], in assay [11], in assay [12] and in [13]. Also, the call in [14], in assay [15], in assay [16], in [17], in assay [18] and in [19] was inactive. For the same compound, in [20], the compound was called inactive. Besides, the AC50 in assay [10] was 43.9 µM (active).
